Measured values published in PubChem BioAssay (Tox21).
Activity calls are given as the source filed them. Calls come from the whole dose curve; as a rule, active = well fitted curve in the direction sought with a large enough effect in the repeat runs; inconclusive = weak or mixed curves; inactive = flat fitted curve, though single readings scatter.

Experiment: qHTS assay to test for compound auto fluorescence at 590 nm (red) in HepG2 cells (AID 720674)
Settings: HepG2 autofluorescence, red 540/590 nm, 1 h; series mostly up to 91.3 µM
Source text: U.S. Tox21 Program National Center for Advancing Translational Sciences [NCATS] NIH Chemical Genomics Center [NCGC] U.S. Environmental Protection Agency [EPA] National Institutes of Environmental Health Sciences [NIEHS] National Toxicology Program [NTP] U.S. Food and Drug Administration [FDA] Tox21 Assay Overview: Compound auto fluorescence often interferes with screening of the compound library against various biological targets and signaling pathways. Some of these compounds may have fluorophoric properties. Such properties may interfere with the assay outputs resulting in false positives and/or negatives. To decrease such complications and ensure the compound activities are relevant in terms of biological response, the Tox21 10K compound library was screened for auto fluorescence. From the fluorophores used as reporter signals in our screening assays, the auto fluorescence equivalencies of compounds against three fluorophores have been evaluated: Triamterene, Fluorescein and Rose Bengal sodium for blue, green and red fluorescence, respectively. The fluorescence intensities were measured using Excitation/Emission wavelengths at 405/460nm, 485/535nm and 540/590nm for blue, green and red labels, respectively. This assay includes the red fluorescence data.
Tox21 Assay Protocol Summary: 2,000 HepG2 cells in 5 uL of culture medium (MEM containing 10% FBS) per well were dispensed into black wall/clear bottom 1536-well plates using a Multidrop Combi Dispenser (ThermoFisher Scientific, Waltham, MA). The assay plates were incubated overnight at 37 C to allow cell attachment to the well bottom, followed by the transfer of 23 nL compound or DMSO vehicle by a pintool work station (Kalypsys , San Diego, CA). After the assay plates were incubated for 1 hr at 37 C and 5% CO2, fluorescence intensities in the assay plates were measured by an Envision (PerkinElmer, Shelton, CT) plate reader using three labels for measuring blue, green and red fluorescence at […] 460, 535 and 590 nm respectively.
% is set by controls: 0 for no effect and ±100 for the full control effect.

SMILES | outcome | fluorescence, relative to Rose Bengal
N#Cc1ccc(N(CC(N)=O)CC(F)(F)F)cc1C(F)(F)F | inactive | 
[Cl-].[Cl-].[Cl-].[Yb+3] | inactive | 
CC(Cc1ccc(O)cc1)NCC(O)c1cc(O)cc(O)c1 (stereo not given) | inactive | 
Brc1ccc(Oc2ccc(Br)cc2Br)c(Br)c1 | inactive | 
c1csc(-c2ccc(-c3cccs3)s2)c1 | inactive | 
CN=C=O | inactive | 
CC(C)[C@@H](Nc1ccc(C(F)(F)F)cc1Cl)C(=O)OC(C#N)c1cccc(Oc2ccccc2)c1 (stereo not given in full) | inactive | 
c1cc[n+]2c(c1)-c1cccc[n+]1CC2 | inactive | 
O=S(=O)(O)F | inactive | 
CCN(CC)C(=S)S | inactive | 
CC(Cc1ccc(OCC(=O)O)cc1)NCC(O)c1csc(C(F)(F)F)n1 (stereo not given) | inactive | 
COP(=O)(OC)Oc1ccc([N+](=O)[O-])cc1 | inactive | 
O=C(Cl)c1ccccc1F | inactive | 
CC(=O)[O-].CC(=O)[O-].CC(=O)[O-].[Cr+3] | inactive | 
CC(=O)[O-].CC(=O)[O-].O.O.[Zn+2] | inactive | 
Clc1ccc(C(c2ccc(Cl)cc2)C(Cl)Cl)cc1 | inactive | 
Oc1cc(Cl)cc(Cl)c1 | inactive | 
CC1=C2C[C@H]3[C@@H](CC=C4C[C@@H](O)CC[C@@]43C)[C@@H]2CC[C@]12O[C@@H]1C[C@H](C)CN[C@H]1[C@H]2C | inactive | 
CN(C)c1ccc(N)cc1 | inactive | 
[C-]1=CC=CC1.[Cl][Zr+2][Cl].c1cc[cH-]c1 | inactive | 

SMILES | outcome | fluorescence, relative to Rose Bengal
ClCBr | inactive | 
CCOP(=O)(OCC)Oc1cc(C)nc(C(C)C)n1 | inactive | 
Brc1cccc(-c2ccccc2)c1 | inactive | 
CCCCn1cc[n+](C)c1.[Cl][Fe-]([Cl])([Cl])[Cl] | inactive | 
O=S1(=O)OCC2C(CO1)C1(Cl)C(Cl)=C(Cl)C2(Cl)C1(Cl)Cl (stereo not given) | inactive | 
CCC[CH2][Sn]([CH2]CCC)([CH2]CCC)[O][Sn]([CH2]CCC)([CH2]CCC)[CH2]CCC |  | -0.33% [at 3.72 µM] (inactive)
Nc1nc(N)c(N)c(N)n1 | inactive | 
COc1ccc(Cc2nccc3cc(OC)c(OC)cc23)cc1OC |  | 0.593% [at 18.6 µM] (inactive)
CC[C@]1(O)CC[C@H]2[C@@H]3CCC4=CCCC[C@@H]4[C@H]3CC[C@@]21C | inactive | 
C1=CCC=C1 | inactive | 
CCn1cc[n+](C)c1 (tested in a mixture with another compound) | inactive | 
COc1ccc2c3c1O[C@H]1[C@H](O)CC[C@H]4[C@@H](C2)N(C)CC[C@@]341 | inactive | 
CSC(C)(C)/C=N/O | inactive | 
Cc1ccn2nc(S(=O)(=O)Nc3c(F)cccc3F)nc2n1 | inactive | 
O=[N+]([O-])[O-].[Tl+] | inactive | 
c1ccc2nc(N3CCNCC3)ccc2c1 | inactive | 
C[C@H]1[C@H](c2ccc(Cl)cc2)SC(=O)N1C(=O)NC1CCCCC1 | inactive | 
ClC1=C(Cl)[C@]2(Cl)[C@H]3[C@H]([C@@H]4C=C[C@H]3C4)[C@@]1(Cl)C2(Cl)Cl | inactive | 
N#Cc1c[nH]cc1-c1cccc2c1OC(F)(F)O2 | inactive | 
COc1ccc2[nH]cc(CCN(C(C)C)C(C)C)c2c1 | inactive | 
